PubChem BioAssay (EPA / NIEHS)
Where a structure was tested more than once in an assay, its records may differ in their call. Activity calls are given as the source filed them. How the source made its calls: active means hit-call score of the fitted dose curve at least 0.9, where 1 is the maximum; inactive means score below 0.9.

Read-out: Urokinase-type plasminogen activator receptor (uPAR), PLAUR (gene 5329)
Assay: BSK_4H_uPAR: BioMAP Diversity Plus: 4H Assay for Urokinase-type plasminogen activator receptor (uPAR) Biomarker Activity (AID 2283030)
Settings: primary human endothelial cells (HUVEC); actives raise or lower the signal
Procedure: BSK_4H is a cell-based, multiplexed-readout assay that uses umbilical vein endothelium, a human vascular primary cell, with measurements taken at 24 hours after chemical dosing in a 96-well plate.BSK_4HAR is an assay component measured in the BSK_4H assay. It measures uPAR antibody related to regulation of gene expression using ELISA technology.Data from the assay component BSK_4HAR was analyzed into 1 assay endpoint. This assay endpoint, BSK_4HAR, was analyzed with bidirectional fitting relative to DMSO as the negative control and baseline of activity. Using a type of binding reporter, gain or loss-of-signal activity can be used to understand changes in the signaling as they relate to the gene PLAUR. Furthermore, this assay endpoint can be referred to as a primary readout, because this assay has produced multiple assay endpoints where this one serves a signaling function. To generalize the intended target to other relatable targets, this assay endpoint is annotated to the cytokine intended target family, where the subfamily is plasmogen activator.
The levels of cell surface (or secreted, indicated by the prefix "s") biomarker endpoints were measured by ELISA. Overt cytotoxicity to cells in confluent adherent cultures (all systems other than the BT system) was assessed by measuring total protein levels using sulforhodamine B (SRB) staining in parallel cultures at the time of biomarker measurements, indicated as SRB endpoints. For proliferation assays for adherent cell types, individual cell types are cultured at sub-confluence and relative cell numbers quantified by SRB staining at time points optimized for each system (48 h: 3C and CASM3C systems; 72 h: BT and HDF3CGF systems; 96 h: SAg system). SRB was performed by staining cells with 0.1% SRB after fixation with 10% TCA and reading wells at 560 nm.Viability and proliferation of PBMC (T cells) was quantified by Alamar Blue reduction for the SAg and BT systems. For PBMC viability (referred to as PBMC Cytotoxicity within the assay endpoint names), cells were plated (75,000/well in a 96-well plate) and then chemical samples added for 1 h before addition of activators, SEB and TSST-1 (20 ng/mL final concentration each). Cells were incubated for 90 h. Then, Alamar Blue (20 uL/well) (Invitrogen, Cat DAL1100) was added for 6 h, and the plates were read with a fluorescence microplate reader at 546/580 nm (excitation/emission). For PBMC proliferation, cells were plated and activated as above but incubated for only 16 h prior to addition of Alamar Blue. Plates were read after 6 h.

| Structure (SMILES) | outcome | AC50 |
| --- | --- | --- |
| OC(CCl)CCl | inactive | – |
| Cn1c(=O)c2[nH]cnc2n(C)c1=O | inactive | – |
| OCCC(F)(F)C(F)(F)C(F)(F)C(F)(F)F | inactive | – |
| C[C@]12C=CC(=O)C=C1CC[C@H]1[C@@H]3C[C@@H](O)[C@](O)(C(=O)CO)[C@@]3(C)C[C@H](O)[C@@]12F | inactive | – |
| FC(F)C(F)(F)COCC1CO1 (stereo not given) | inactive | – |
| CCCCCOC(C)=O | inactive | – |
| CCCc1ccccc1 | inactive | – |
| CCCOc1ccc(S(=O)(=O)N2CCN(CC)CC2)cc1-c1nc2c(CC)n(Cc3ccccn3)nc2c(=O)[nH]1 | inactive | – |
| COc1cc(C(C)C)c2c(c1)S(=O)(=O)N(COc1cc(=O)n3cccc(OCCN4CCCCC4)c3n1)C2=O | – | 4.05 µM (active) |
| CC1(C)C(=O)N(Cl)C(=O)N1Cl | inactive | – |
| CCOC(N)=O | inactive | – |
| CCCCC(CC)C(=O)OCCOCCOCCOC(=O)C(CC)CCCC (stereo not given) | inactive | – |
| O=C(O)c1cccc(C[C@@H]2COc3ccc(OCc4nc5cc(F)ccc5s4)cc3[C@@H]2O)c1 | inactive | – |
| O=S1(=O)CCCO1 | inactive | – |
| C=CN1CCCC1=O | inactive | – |
| CC(C)CC(C)O (stereo not given) | inactive | – |
| FC(F)(F)COC(OCC(F)(F)F)OCC(F)(F)F | inactive | – |
| C=CCc1cc(S(=O)(=O)c2ccc(O)c(CC=C)c2)ccc1O | – | 13.9 µM (active) |
| NC(=O)N(O)[C@@H]1COc2cc(OCc3ccccc3)ccc21 | inactive | – |
| O=C(O)[C@H](O)[C@@H](O)C(=O)O | inactive | – |

| Structure (SMILES) | outcome | AC50 |
| --- | --- | --- |
| OCC(CO)(CO)CO | inactive | – |
| COc1cc2c(c(OC)c1OC)-c1ccc(OC)c(=O)cc1[C@@H](NC(C)=O)CC2 | – | 0.148 µM (active) |
| CC[C@H](C)C(=O)O[C@H]1C[C@H](O)C=C2C=C[C@H](C)[C@H](CC[C@@H](O)C[C@@H](O)CC(=O)O)[C@H]21 | inactive | – |
| c1ccc2c(c1)-c1cccc3c1c-2cc1ccccc13 | inactive | – |
| NC(=O)NN=Cc1ccc([N+](=O)[O-])o1 | inactive | – |
| CC(C)c1nnc2ccc(-c3ocnc3-c3cc(F)ccc3F)cn12 | inactive | – |
| OCCOCCOCCO | inactive | – |
| O=S(=O)(O)CCC(F)(F)C(F)(F)C(F)(F)C(F)(F)C(F)(F)C(F)(F)F | inactive | – |
| O=C(NO)C1(NS(=O)(=O)c2ccc(Oc3ccc(F)cc3)cc2)CCOCC1 | inactive | – |
| OC(Cn1cncn1)(Cn1cncn1)c1ccc(F)cc1F | inactive | – |
| CCN(CC)C(=S)SSC(=S)N(CC)CC | – | 26.4 µM (active) |
| Cc1nccn1-c1ccc(Sc2cccc(C3(C(N)=O)CCOCC3)c2)cc1 | inactive | – |
| COCc1nnc(-c2ccc[n+]([O-])c2)n1-c1c(Cl)c(Cl)cc2[nH]c(=O)c(=O)[nH]c12 | inactive | – |
| c1ccc2cc3ccccc3cc2c1 | inactive | – |
| OC(O)(C(F)C(O)(O)C(F)(F)F)C(F)(F)F | inactive | 20.5 µM (active) |
| O=C(O)c1cccc(C(=O)O)c1 | inactive | – |
| CCCCCCCC/C=C\CCCCCCCC(=O)OC[C@@H](O)[C@H]1OC[C@H](O)[C@H]1O | inactive | – |
| Nc1ccn([C@@H]2O[C@H](CO)[C@@H](O)[C@@H]2O)c(=O)n1 | – | 4.93 µM (active) |
| C[Si](C)(C)C(F)(F)C(F)(F)C(F)(F)F | inactive | – |
